# Test results from PubChem BioAssay.
# Values without a mark were called inactive. How the calls were made is not given here.
# Molecular target: Pantothenate synthetase (Mycobacterium tuberculosis (strain ATCC 25618 / H37Rv)) (UniProt P9WIL5)
# Assay: Coupled enzyme confirmation of inhibitors against recombinant Mtb PanC (AID 375);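 further: 0% = full reaction with vehicle and 100% = no enzyme background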
# Details: coupled enzyme assay; at 10 µM, stronger effect = higher value
# Chain of Pantothenate synthetase (Mycobacterium tuberculosis (strain ATCC 25618 / H37Rv)) (P9WIL5 whole entry, looked up): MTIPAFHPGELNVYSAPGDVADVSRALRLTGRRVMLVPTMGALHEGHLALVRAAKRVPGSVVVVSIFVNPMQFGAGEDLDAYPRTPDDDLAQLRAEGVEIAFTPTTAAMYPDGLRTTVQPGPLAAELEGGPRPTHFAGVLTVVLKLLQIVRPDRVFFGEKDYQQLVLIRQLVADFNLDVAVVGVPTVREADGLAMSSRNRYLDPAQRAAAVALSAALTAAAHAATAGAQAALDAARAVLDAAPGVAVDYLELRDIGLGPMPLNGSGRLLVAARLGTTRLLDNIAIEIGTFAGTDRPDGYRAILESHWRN
row,SMILES,inhibition [%]
1,CC(C)=CCCC(C)CN(C)CCc1ccccn1 (configuration not stated),0
2,COC(=O)c1ccc(CSc2ncnc3c2nnn3-c2ccc(OC)cc2)o1,0
3,COc1ccc2cc([C@H](C)C(=O)O)ccc2c1,0
4,CCOC(=O)c1sc(NC(=O)CSc2nnnn2-c2ccccc2)c(C(=O)OCC)c1C,0
5,Cc1cc(C(=O)CSCc2nnc3n(CCC(C)C)c(=O)c4ccccc4n23)c(C)n1C,8
6,COc1ccc(C(=O)N(Cc2ccco2)C(C(=O)NC2CCCC2)c2ccc(O)cc2)cc1OC (configuration not stated),0
7,Cc1ccccc1Cc1c(C)nc2c(C(=O)N3CCN(Cc4ccc5c(c4)OCO5)CC3)cnn2c1C,5
8,CC(C)(C)NC(=O)Cn1c(=O)oc2ccc(Cl)cc21,0
9,O=C1c2ccccc2C(=O)N1C/C=C/CN1C(=O)c2ccccc2C1=O,0
10,CCN1CCN(S(=O)(=O)Cc2ccccc2)CC1,0
11,COc1ccc(CNS(=O)(=O)c2ccc3oc(C(=O)O)c(C)c3c2)cc1,0
12,CCOC(=O)Cn1c(=N)n(CCOc2cccc(C)c2)c2ccccc21,0
13,CCc1c(C)nc(N2CCN(Cc3ccccc3)CC2)[nH]c1=O,3
14,CC1=C(C(=O)N2CCCCC2)C(c2cccs2)C2=C(CCCC2=O)N1 (configuration not stated),0
15,CN(CC(=O)Nc1cccnc1)S(=O)(=O)c1cc(Cl)ccc1Cl,0
16,O=C1CC(C(=O)Nc2ccc(Br)cc2)C2(CCCC2)O1 (configuration not stated),1
17,CCCCOc1ccc(OCCCN2CCOCC2)cc1,2
